Read-outs that look alike come from different tables or passages of the source.

Set-up in all cases: species or system human, MV4-11 + K-562 + COLO205 + SK-N-BE2 + OVCAR-8
Test [1] concerns CSNK1A1. As to conditions: read-out: apparent Kd, n = 1.
The test system of test [2] is YES1. As to conditions: read-out: apparent Kd; compound concentrations:100 nM and 1000 nM (sheet 'Samples'); n = 1.
Test [3] deals with ADCK1. Particulars: read-out: apparent Kd, n = 1.
Test [4] concerns CSNK1E. As to conditions: read-out: apparent Kd; compound concentrations: 100 nM and 1000 nM (sheet 'Samples'), CATDS: 2.4076386460309102E-2; n = 1.
For test [5], the system named is MAPK10. Particulars: read-out: apparent Kd, n = 1.
Test [6] relates to MAPK8. As to conditions: read-out: apparent Kd, n = 1.
Test [7] concerns RIOK2. As to conditions: read-out: apparent Kd, n = 1.
The subject of test [8] is CDK17. Particulars: read-out: apparent Kd; compound concentrations:100 nM and 1000 nM (sheet 'Samples'); n = 1.
Test [9] has as its system PHKG2. Particulars: read-out: apparent Kd, n = 1.
Test [10] has as its system ROCK2. As to conditions: read-out: apparent Kd, n = 1.
The test system of test [11] is STK16. Particulars: read-out: apparent Kd, n = 1.
For test [12], the system named is EPHA2. Particulars: read-out: apparent Kd, n = 1.
The test system of test [13] is HCK. Particulars: read-out: apparent Kd; compound concentrations: 100 nM and 1000 nM (sheet 'Samples'), CATDS: 1.9651331650111199E-2; n = 1.
Test [14] deals with SRC. As to conditions: read-out: apparent Kd, n = 1.
The test system of test [15] is MARK2. Particulars: read-out: apparent Kd; compound concentrations: 100 nM and 1000 nM (sheet 'Samples'), CATDS: 1.32977550051059E-2; n = 1.
For test [16], the system named is PRKAA2. As to conditions: read-out: apparent Kd; compound concentrations: 100 nM and 1000 nM (sheet 'Samples'), CATDS: 1.2623383108322899E-2; n = 1.
Test [17] has as its system STK3. Particulars: read-out: apparent Kd; compound concentrations: 100 nM and 1000 nM (sheet 'Samples'), CATDS: 1.6307369361129399E-2; n = 1.
The subject of test [18] is TNIK. As to conditions: read-out: apparent Kd; compound concentrations: 100 nM and 1000 nM (sheet 'Samples'), CATDS: 1.31715083861153E-2; n = 1.
[19] abbreviates: compound concentrations:100 nM and 1000 nM (sheet 'Samples').

Turning to `CNc1cc(-c2ccc3c(N)n[nH]c3c2)nc(N)n1` [GSK2224810A], the potency estimated from few doses in test [1] (setting [19]) is 2.45 µM; in test [2], 1.16 µM.

With `c1cnn2ncc(-c3ccnc(Nc4ccc5c(c4)OCCO5)n3)c2c1` [GW806290X], the potency estimated from few doses in [3] (compound concentrations: 100 nM and 1000 nM (sheet 'Samples'), CATDS: 2.0516224728304101E-2) is 1.82 µM; in test [1] (compound concentrations: 100 nM and 1000 nM (sheet 'Samples'), CATDS: 2.11429118311642E-2) it was 1.62 µM; in test [4] it was 1.05 µM; in test [5] (compound concentrations: 100 nM and 1000 nM (sheet 'Samples'), CATDS: 2.29064571505532E-2) it was 1.23 µM; in [6] (compound concentrations: 100 nM and 1000 nM (sheet 'Samples'), CATDS: 3.07479356857355E-2), 0.532 µM; in test [7] (compound concentrations: 100 nM and 1000 nM (sheet 'Samples'), CATDS: 4.9537974032322102E-2), 0.183 µM.

On to `CN(c1ccc(NC(=O)NCCN2CCOCC2)cc1)c1ccnc(Nc2ccc(CS(C)(=O)=O)cc2)n1.Cl` [GW830365A], for which the potency estimated from few doses in test [3] (compound concentrations: 100 nM and 1000 nM (sheet 'Samples'), CATDS: 4.75269778892356E-2) is 1.55 µM.

On to `CN(C)CC(O)COc1ccc(Nc2nccc(-c3cnn4nc(N5CCOCC5)ccc34)n2)cc1` (stereo not drawn) [GW767488X], for which the potency estimated from few doses was 0.587 µM in test [3] (setting [19]); 0.2 µM in [8]; 1.25 µM in test [1] (setting [19]); 0.107 µM in test [5] (setting [19]); 0.127 µM in test [6] (setting [19]); 2.25 µM in [9] (setting [19]). The potency estimated from few doses in test [7] (setting [19]) is 0.206 µM; in [10] (setting [19]), 1.44 µM; in [11] (setting [19]) it was 0.0692 µM.

For `Cc1ccccc1-n1ncc(C(=O)c2ccccc2)c1N` [RO1151248-000], the potency estimated from few doses in [12] (compound concentrations: 100 nM and 1000 nM (sheet 'Samples'), CATDS: 1.9884880942714601E-2) was 1.44 µM; in [13], 1.48 µM; in test [14] (compound concentrations: 100 nM and 1000 nM (sheet 'Samples'), CATDS: 2.0715769219535499E-2), 1.29 µM; in test [11] (compound concentrations: 100 nM and 1000 nM (sheet 'Samples'), CATDS: 1.8222125974055099E-2) it was 1.86 µM.

Consider `CCCc1cc(N2CCCN(C)CC2)nc2sc3c(N)ncnc3c12` [BI00604564], for which the potency estimated from few doses in [3] (compound concentrations: 100 nM and 1000 nM (sheet 'Samples'), CATDS: 0.15175006426197701) is 1.55 µM; in [7] (compound concentrations: 100 nM and 1000 nM (sheet 'Samples'), CATDS: 0.19130476647028), 0.959 µM.

On to `COc1cc(Nc2nccc(N3CCC(NC(=O)c4cccc(NC(C)=O)c4)C3)n2)cc(OC)c1OC` (stereo not drawn) [GSK1379754A], for which the potency estimated from few doses in test [3] (compound concentrations: 100 nM and 1000 nM (sheet 'Samples'), CATDS: 8.2961514797517094E-2) was 1.82 µM.

As to `NC(=O)c1cc(-c2ccccc2)cc2c(C3CCNCC3)c[nH]c12` [GSK301362A], the potency estimated from few doses in [3] (setting [19]) was 1.52 µM.

For `COc1cc[nH]c1/C=C1\C(=O)Nc2ccc(F)c(C#CC3(O)CCNCC3)c21.Cl` [RO0282986-001], the potency estimated from few doses was 1.51 µM in test [3] (compound concentrations: 100 nM and 1000 nM (sheet 'Samples'), CATDS: 9.6711432627754196E-3); 1.66 µM in test [1] (compound concentrations: 100 nM and 1000 nM (sheet 'Samples'), CATDS: 9.4699947154489802E-3); 1.6 µM in test [5] (compound concentrations: 100 nM and 1000 nM (sheet 'Samples'), CATDS: 9.5486825617733494E-3); 0.801 µM in test [6] (compound concentrations: 100 nM and 1000 nM (sheet 'Samples'), CATDS: 1.15534009295916E-2); 0.536 µM in test [15]; 1.05 µM in [9] (compound concentrations: 100 nM and 1000 nM (sheet 'Samples'), CATDS: 1.06478310552471E-2). In addition, the potency estimated from few doses is 0.618 µM in test [16]; 0.668 µM in [10] (compound concentrations: 100 nM and 1000 nM (sheet 'Samples'), CATDS: 1.22765922159753E-2); 0.526 µM in test [11] (compound concentrations: 100 nM and 1000 nM (sheet 'Samples'), CATDS: 1.3388611542508999E-2); 0.326 µM in test [17]; 0.55 µM in test [18].

`CC(=O)N[C@@H](Cc1ccc(OP(=O)(O)O)cc1)C(=O)N[C@H]1CCC(=O)N2CCC[C@@H](C(=O)NCc3ccc(Cl)cc3)N2C1=O` [RO0325308-000]: the potency estimated from few doses is 1.13 µM in test [12] (setting [19]); 1.88 µM in [9] (setting [19]); 0.141 µM in [7] (setting [19]); 1.04 µM in [14] (setting [19]); 1.03 µM in test [2].

Source of the values: paper PMC11062922 (Nature Chemical Biology, 2023).
